Assay outcomes (PubChem)
In the library only some 3.7% were active in any assay of this set; here they are far more common.
Smad3 inh = blocks human Smad3 binding to FoxH1 peptide | P84022 | TR-FRET Smad3/Dy647-FoxH1 peptide binding, europium anti-His | inhibition, % at 25 µM | actives 0.29% (n = 88,000);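 active = compounds that reduce the energy-transfer binding signal between the protein and its labelled peptide by more than half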;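 note: 0% = Smad3 plus labelled peptide maximal FRET and 100% = peptide-only background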
Target sequence (P84022 whole entry, looked up): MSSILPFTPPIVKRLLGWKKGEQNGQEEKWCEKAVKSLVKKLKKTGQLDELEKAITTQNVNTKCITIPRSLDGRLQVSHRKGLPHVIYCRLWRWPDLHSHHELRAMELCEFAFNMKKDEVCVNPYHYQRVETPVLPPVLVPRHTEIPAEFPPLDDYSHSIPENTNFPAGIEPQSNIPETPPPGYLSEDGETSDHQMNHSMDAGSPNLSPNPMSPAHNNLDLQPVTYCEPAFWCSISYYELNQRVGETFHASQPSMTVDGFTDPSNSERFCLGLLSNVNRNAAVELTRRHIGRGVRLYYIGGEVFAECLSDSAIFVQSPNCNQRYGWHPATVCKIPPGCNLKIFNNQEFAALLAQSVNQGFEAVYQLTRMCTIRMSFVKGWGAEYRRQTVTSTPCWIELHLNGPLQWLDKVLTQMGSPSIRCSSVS
ERa SRC1 inh = ER-alpha (human) coactivator binding inhibition | P03372 | actives 1.7% (n = 86,000) | TR-FRET ER-alpha LBD / SRC-1 peptide, estradiol-bound | inhibition, % at 25.6 µM | AID 629; in the data active = inhibition above about 50%;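 note: 0% = receptor plus peptide control and 100% = peptide only without receptor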
ERa coact pot = ER-alpha (human) coactivator binding potentiation; P03372; TR-FRET ERalpha-LBD/SRC-Cy5 coactivator binding, 2 h; 100 = basal binding, no effect; coactivator binding (% of control), % at 25.6 µM; actives 1.3% (n = 86,000); AID 639; in the data active = activity above about 200%;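 note: binding measured in presence of low estradiol as agonist stimulus; 0% = peptide alone without receptor and 100% = receptor with peptide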
ERb SRC1 inh = ER-beta (human) coactivator binding inhibition; Q92731; TR-FRET ER-beta LBD / SRC1-Cy5 peptide binding; receptor agonist-loaded with 1 µM estradiol; inhibition, % at 25.6 µM; actives 1.3% (n = 86,000);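 active = compounds whose percent inhibition of the receptor-coactivator binding signal exceeds about 50% in the single-dose screen, limit read from the data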;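 note: 0% = receptor plus peptide wells without compound and 100% = peptide-only wells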
An asterisk follows results filed as active; . = no result shown; [ ] = another dose, or the depositor's remark.

SMILES | Smad3 inh | ERa SRC1 inh | ERa coact pot | ERb SRC1 inh
c1cc(-c2nc3cc(Cc4ccc5oc(-c6ccncc6)nc5c4)ccc3o2)ccn1 | 7 | 9 | 221*[fluorescence artefact?] | 22
O=C1CCCC(O)=C1C=Nc1ccc(O)cc1 | -4 | -25 | 93 | -17
CCOC(=O)c1ccc(N2C(=O)c3n[nH]c(C)c3C2c2ccc(OC)cc2)cc1 (stereo unspecified) | 8 | 99*[fluorescence artefact?] | 110 | -7
COc1cccc2[nH]c3c(N4CCC(C)CC4)ncnc3c12 | 3 | 37 | 61 | 50*[fluorescence artefact?]
O=C(N/C=N/OCc1ccc(Cl)cc1Cl)NOCc1c(Cl)cccc1Cl | -1 | 26 | 213* | 30
Cc1ccc(C)c(C(=O)Nc2c(C(N)=O)oc3ccccc23)c1 | 11 | -1 | 111 | 90*[fluorescence artefact?]
Cc1ccc(-n2ncc3c(=O)[nH]c(SC(C)C)nc32)cc1 | 7 | -1 | 108 | -9
Cc1nnc(Sc2nc(Sc3nnc(C)s3)nc(N3CCN(C)CC3)n2)s1 | 3 | -14 | 111 | 60*[fluorescence artefact?]
N[C@@](CC(=O)O)(Cc1ccccc1)C(=O)O | -4 | . | . | .
CCOc1ccc2[nH]c(=O)c(=O)[nH]c2c1 | 0 | 52*[fluorescence artefact?] | 74 | 54*
CCCCCSc1nc2c(cnn2-c2ccccc2)c(=O)[nH]1 | 9 | 45 | 283*[fluorescence artefact?] | 44
CCOC(=O)C(NCc1ccc2c(c1)OCO2)(NC(=O)c1ccccc1)C(F)(F)F (stereo unspecified) | 5 | 11 | 94 | -7
CCOC(=O)N1CCC(NC(=O)c2ccc3nc4ccccc4c(=O)n3c2)CC1 | 1 | -3 | 111 | 2
CC(=O)N1CCN(c2ccc(Nc3ncnc4c3oc3ccccc34)cc2)CC1 | 9 | 56*[fluorescence artefact?] | 34 | 61*[fluorescence artefact?]
CCC(Sc1nc2cc3c(cc2c(=O)n1Cc1ccco1)OCO3)C(=O)Nc1ccccc1OC (stereo unspecified) | 5 | 88*[fluorescence artefact?] | 144 | 32
CCCCOc1ccc(OCCCN2CCOCC2)cc1 | -3 | 0 | 118 | -5
Cc1oc2nc(SCC(=O)NCCCO)nc(N)c2c1C | -4 | -8 | 101 | 64*
CC1=C(SCCC#N)S/C(=C2\SC(C)=C(SCCC#N)S2)S1 | 4 | 81* | 43 | 53*
C[N+]1(CCC(=O)c2ccco2)CC2CCC(CC2)C1 (stereo unspecified) | 22 | . | . | .
N#C[C@@H](N=Nc1ccccc1C(=O)O)C(N)=O | 12 | . | . | .
Cc1ccc(-n2nc(C)c3c(-c4cccs4)c(C#N)c(N)nc32)cc1 | 6 | 10 | 210*[fluorescence artefact?] | 19
Cn1c(C(=O)NCCN2CCOCC2)cc2c(=O)n(C)c3ccccc3c21 | -6 | -5 | 90 | -5
Cc1cc(S(=O)(=O)N(Cc2ccccc2)Cc2ccc(N(C)C)cc2)ccc1-n1cnnn1 | -1 | 14 | 211* | 14
c1ccc(-c2nn3c(-c4ccncc4)nnc3s2)nc1 | 6 | 58*[fluorescence artefact?] | 40 | 26
O=C1NC(c2cccs2)Nc2sc3c(c21)CCCC3 (stereo unspecified) | 4 | -2 | 98 | 15
SMILES | Smad3 inh | ERa SRC1 inh | ERa coact pot | ERb SRC1 inh
CC1(C)COCN1COC1CCCCC1 | -10 | . | . | .
O=c1c2c3c(sc2n(CCN2CCCC2)c(=O)n1Cc1ccco1)CCCCC3 | 0 | -2 | 115 | -12
Cn1c(SCC(=O)Nc2nccs2)nnc1-c1ccc(S(=O)(=O)N2CCCC2)cc1 | 1 | 11 | 41 | 5
O=C(CSc1nc(Nc2ccccc2)nc(N2CCOCC2)n1)N1CCCC1 | 4 | -7 | 92 | -3
O=C(COc1ccc(F)c(Cl)c1)c1ccc[nH]1 | 8 | 66*[fluorescence artefact?] | 40 | 45
COc1ccc(/C(C)=N/NC(=O)c2nc(C)cc(C)n2)cc1 | 6 | -7 | 84 | -3
COc1cccc(NC(=O)CCS(=O)(=O)c2cccs2)c1 | 9 | 0 | 122 | -1
CC(NC(=O)C1CC1)C(c1cccs1)N1CCN(c2ccccc2)CC1 (stereo unspecified) | -2 | -7 | 141 | 56*[fluorescence artefact?]
CCOC(=O)C1CCCN(C(=O)c2cc3ncc(Br)cn3n2)C1 (stereo unspecified) | 9 | 57* | 42 | 60*[fluorescence artefact?]
CCOC(=O)CSc1nc2cc3c(cc2cc1C#N)OCO3 | 15 | 27 | 161 | 32
c1cncc(-c2nc3cc(Cc4ccc5oc(-c6cccnc6)nc5c4)ccc3o2)c1 | 10 | -34 | 207*[fluorescence artefact?] | 11
O=C(O)c1cc(C(=O)O)nc(C(=O)O)c1 | 7 | . | . | .
Cc1cc2sc(C(=O)O)c(C)c2s1 | 54*[fluorescence artefact?] | 21 | 105 | -2
Cc1sc(NC(=O)C2CC=CCC2C(=O)O)c(C(=O)OC(C)C)c1C (stereo unspecified) | 9 | -11 | 112 | -1
Nc1ccc(-n2c(N)c(C(=O)NCc3ccc4c(c3)OCO4)c3nc4ccccc4nc32)cc1 | 4 | 79*[fluorescence artefact?] | 15 | 33
Cc1ccc(NC(=O)c2ccc(OC(=O)CCN3C(=O)c4ccccc4C3=O)cc2)cc1 | -6 | 21 | 372*[fluorescence artefact?] | 12
Cn1nnnc1SCC(=O)Nc1nc(-c2ccccc2)c(-c2ccccc2)o1 | -3 | -36 | 391* | -27
C/C(N)=C(/C#N)C(=O)CSc1nnnn1-c1ccccc1 | -4 | 85*[fluorescence artefact?] | 7 | 90*[fluorescence artefact?]
COCCN(CCOC)C(=O)c1c[nH]c2ccc(S(=O)(=O)N(C)c3ccc(F)cc3)cc2c1=O | 8 | 53*[fluorescence artefact?] | 52 | 17
COC(=O)CSc1nc2cc3c(cc2cc1C#N)OCO3 | 35 | 30 | 284*[fluorescence artefact?] | 16
O=C1Nc2ccccc2[C@]1(O)Cc1ccccn1 | 2 | . | . | .
CCOC(=O)c1sc(=NC(=O)c2cccc(OC)c2)n(C)c1C | 0 | 11 | 141 | 29
N#CC(C(=O)Nc1cccc(Cl)c1)=C1Nc2ccccc2N1 | 0 | -13 | 105 | -7
N[C@@H](CSC1(c2ccc(Cl)cc2)c2ccccc2-c2ccccc21)C(=O)O | -9 | . | . | .
CCN1CCc2c(C#N)c(NCc3ccccc3)nc(N(CC)CC)c2C1 | -5 | 5 | 675*[fluorescence artefact?] | 0
SMILES | Smad3 inh | ERa SRC1 inh | ERa coact pot | ERb SRC1 inh
CC(C)(C)n1nnnc1C(c1cc2cc3c(cc2[nH]c1=O)OCCO3)N1CCSCC1 (stereo unspecified) | -1 | 7 | 85 | 0
O=C(O)c1cccc(CN2CCCCC2)c1 | -6 | . | . | .
CCOc1cccc(C(=O)Nc2ccc(N(CC)CC)cc2)c1 | 21 | 7 | 79 | 15
Cc1cccc(OCC(=O)Nc2ccc(N3CCN(S(C)(=O)=O)CC3)cc2)c1 | -4 | 12 | 108 | 2
O=C1c2cccnc2C(=O)N1c1cccc(-c2nc3ccccc3o2)c1 | -10 | 53*[fluorescence artefact?] | 59 | 33
OCCCSCCO | 0 | . | . | .
COc1ccc(-n2nnnc2SCC(N)=O)cc1 | -3 | -13 | 112 | -8
COC(=O)c1ccc2c(=O)n(CCN3CCOCC3)c(SCC(=O)C(C)(C)C)nc2c1 | -2 | 9 | 786*[fluorescence artefact?] | 4
Cc1nc2ccccc2n1CCc1nc2c3ccccc3nc(SCC(=O)NCc3ccco3)n2n1 | -1 | 48 | 194 | 7
